D2 PAM-1: Beta-Arrestin HTS for Positive Allosteric Modulators of the Human D2 Dopamine Receptor: Potentiators. D(2) dopamine receptor (Homo sapiens), P14416. DiscoveRx D2 beta-arrestin cells, luminescence, 90 min; 100% = 57 uM dopamine signal. potentiation, % (test concentration not listed). 0.23% of 360,000 active. AID 624464, 2012; in the data active = potentiation above about 50%; inconclusive = mostly about 30% to 49%
Target sequence (P14416 whole entry, looked up): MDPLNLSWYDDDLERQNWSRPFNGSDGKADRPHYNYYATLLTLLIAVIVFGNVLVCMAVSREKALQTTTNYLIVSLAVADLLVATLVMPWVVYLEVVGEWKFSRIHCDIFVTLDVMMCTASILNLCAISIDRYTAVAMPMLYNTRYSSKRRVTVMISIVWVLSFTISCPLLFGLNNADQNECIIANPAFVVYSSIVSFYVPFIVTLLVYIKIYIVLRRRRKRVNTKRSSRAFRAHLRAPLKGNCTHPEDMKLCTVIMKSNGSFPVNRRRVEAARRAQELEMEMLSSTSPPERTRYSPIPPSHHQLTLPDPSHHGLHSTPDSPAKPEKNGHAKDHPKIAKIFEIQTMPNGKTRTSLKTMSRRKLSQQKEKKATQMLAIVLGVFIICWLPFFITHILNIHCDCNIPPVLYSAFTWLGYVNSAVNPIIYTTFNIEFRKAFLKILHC
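PathHunter beta-arrestin assay in DiscoveRx D2 cells. Compounds were added with an EC20 of dopamine (50 nM final) for 90 min at 37 deg C. Luminescence was read 1 h after detection reagent, with 57 uM dopamine as the EC100 control.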
D2 ag-1: Beta-Arrestin HTS for Positive Allosteric Modulators of the Human D2 Dopamine Receptor: Agonists; DiscoveRx PathHunter D2 beta-arrestin, luminescence, 90 min; 100% = 57 uM dopamine signal; AID 624465, 2012; D(2) dopamine receptor (Homo sapiens), P14416; 0.084% of 360,000 active; activation, % (no concentration beside the values); in the data active = activation above about 40%; inconclusive = between about 15% and that limit
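Agonist mode: compounds alone added to overnight-plated D2 PathHunter cells for 90 min at 37 C, with 57 uM final dopamine (EC100) defining full response. Beta-arrestin recruitment detected by chemiluminescent reagent, read after 1 h at ambient temperature.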
D2 PAM-2: HTS Assay for Positive Allosteric Modulators of the Human D2 Dopamine Receptor: Primary Screen for Potentiators | HEK293 T-REx D2, calcium flux, EC20 dopamine potentiation | potentiation, % at 10 µM | 0.34% of 340,000 active | AID 485347, 2010;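 active = potentiation over 3 SD above the plate norm, cut at about 30% in these data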
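Tetracycline-induced Hek293 Trex D2 cells, force-coupled to calcium, loaded with no-wash calcium dye. Compound added with 180 s kinetic read for agonism, then EC20 dopamine and a further 180 s read for potentiation.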
D2 antagonist: HTS Assay for Allosteric Antagonists of the Human D2 Dopamine Receptor: Primary Screen for Antagonists; 2% of 340,000 active; inhibition, % at 10 µM; HEK293 TREx D2 cells, calcium flux, dopamine EC80; AID 485344, 2010; D(2) dopamine receptor (Homo sapiens), P14416; in the data active = inhibition above about 30%; inactive = below that, where a call was filed
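Tetracycline-induced HEK293 TREx cells expressing D2 receptor forced-coupled to calcium signalling, loaded with no-wash calcium dye. Compounds added and calcium flux read 180 s, then dopamine added at EC80 and read a further 180 s.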
D2 ag-2: HTS Assay for Allosteric Agonists of the Human D2 Dopamine Receptor: Primary Screen for Agonists; 0.53% of 340,000 active; HEK293 T-REx D2 cells, calcium flux agonist mode; activation, % at 2 µM; D(2) dopamine receptor (Homo sapiens), P14416;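 active = activation over 3 SD above normal in the single-dose calcium agonist read, cut at about 30% in these data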
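In this primary screen, compounds producing a positive calcium signal within 180 s of addition to tetracycline-induced, force-coupled HEK293 Trex D2 cells are flagged; cells are dye-loaded with a no-wash calcium kit beforehand.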
Of the large screens only hits and unclear results are named; the others gave an inactive call. An excerpt weighted towards active compounds, which were near 2.4% of everything screened.

Cc1nnc(SCc2cnc(-c3ccc(C(C)C)cc3)s2)n1C	D2 antagonist 66.5
COCCNc1nc(NCc2ccc(C(C)C)cc2)c2sccc2n1	none (no result: D2 PAM-2, D2 antagonist, D2 ag-2)
COCCNc1nc(-c2ccccc2CO)c2sc(-c3ccccc3)cc2n1	none (no result: D2 PAM-2, D2 antagonist, D2 ag-2)
Cc1c(N2C(=O)c3ccc(Br)cc3C2=O)c(=O)n(-c2ccccc2)n1C	none
CCOC(=O)C1(CCOC)CCN(Cc2nc(-c3cccs3)oc2C)CC1	D2 antagonist 31.4
CCc1ccc(NC(=O)c2sc3nc(C)c(Cl)c(C)c3c2NC(=O)c2ccccc2OC)cc1	none (no result: D2 PAM-1, D2 ag-1, D2 antagonist)
Cc1ccc(NC(=O)Cn2c(=O)n(Cc3ccccc3)c(=O)c3c2c2cc(C)ccc2n3C)cc1	none (no result: D2 PAM-1, D2 ag-1, D2 antagonist)
CC(C)N(C(=O)COC(=O)[C@@H]1CC(O)CN1S(=O)(=O)c1ccc(C(C)(C)C)cc1)C(C)C (stereo partly specified)	D2 antagonist 37.8
CCOc1ccc(NC(=O)N2CC=C(c3c[nH]c4ccccc34)CC2)cc1	none (no result: D2 PAM-1, D2 ag-1, D2 antagonist)
Cc1n[nH]c(C)c1N1C(=O)c2cccc3c(N4CCCCCC4)ccc(c23)C1=O	D2 ag-2 84
N#CC1=C(N)Nc2ncnn2C1c1ccccc1 (stereo unspecified)	none (no result: D2 PAM-1, D2 ag-1)
COc1ccccc1C(=O)NC1CC2CCC(C1)N2Cc1ccccc1 (stereo unspecified)	D2 antagonist 89.4
Cc1ccc(S(=O)(=O)NC(=O)NN2CCCCCC2)cc1	D2 antagonist 34.4
CC1CCN(Cc2cnc(Cl)s2)CC1	none
COc1ccc(N(CC(=O)NCCc2ccc(OC)c(OC)c2)S(=O)(=O)c2c(C)noc2C)cc1	D2 ag-1 63.7
COc1ccccc1C1CCN(Cc2ccc(C)cc2)CC1	D2 antagonist 95
O=C(NC1CCN(C(=O)Nc2cccc(Cl)c2)CC1)C1CCCCC1	none
O=c1c2ccccc2nc(SCc2ccc([N+](=O)[O-])cc2)n1-c1ccccc1	none (no result: D2 ag-2)
CC(C)Cc1cc(CN2CCC(CO)(Cc3ccccc3)CC2)[nH]n1	D2 antagonist 47.4
Cc1ccc(N2CCN(CCc3nc4cc(NS(C)(=O)=O)ccc4n3C)CC2)cc1	none
Cc1c2cnn(CC(=O)NCCc3ccccc3)c(=O)c2c(C)n1Cc1ccccc1	none (no result: D2 PAM-1, D2 ag-1, D2 antagonist)
Cc1cccc(N2CCN(C(=O)c3cn(CC(C)C)c(=O)c4c3c3ccccc3n4C)CC2)c1C	none (no result: D2 PAM-1, D2 ag-1, D2 antagonist)
Cc1cc(SCC(=O)OCC(=O)N(C)c2ccccc2)nc2ccccc12	none
CSc1ccc(CNC(=O)Cn2c(-c3cccs3)cc3cc(F)ccc32)cc1	none (no result: D2 PAM-1, D2 ag-1, D2 antagonist)
CCc1ccc(OCC(=O)Nc2ccc(Cl)c(-c3nc4ncccc4o3)c2)cc1	none (no result: D2 PAM-1, D2 ag-1, D2 antagonist)
COc1ccccc1N1C(=O)CC(c2ccccc2)CC1=O	none
Cc1cc(C)c2c(n1)sc1c(=O)n(-c3cc(Cl)ccc3C)nnc12	none (no result: D2 PAM-1, D2 ag-1, D2 antagonist)
O=C(NCCCN1CCCCC1)c1ccc2c(c1)NC(=O)c1ccccc1S2	none
N#Cc1cc(C(=O)c2ccccc2O)cn(-c2nccs2)c1=O	D2 ag-2 138.3
CCOC(=O)c1ccccc1NC(=O)CSc1nc2ncccc2[nH]1	none (no result: D2 PAM-1, D2 ag-1, D2 antagonist, D2 ag-2)
Cc1cc2[nH]c(=O)c(=O)[nH]c2cc1S(=O)(=O)Nc1cccc(C(F)(F)F)c1	none (no result: D2 PAM-1, D2 ag-1, D2 antagonist)
CSc1ccccc1C(=O)OCC(=O)N1CCCC1=O	D2 PAM-2 52
CCn1nnc2cc(C(=O)Nc3cc(C)ccc3C)ccc21	none (no result: D2 PAM-1, D2 ag-1, D2 antagonist)
COc1cc(OC)c(C(=O)Oc2ccc3c(c2)OCO3)cc1OC	D2 antagonist 30.2
COc1cccc(NC(=O)Cn2c(=O)n(Cc3ccc(C(=O)NCc4ccc5c(c4)OCO5)cc3)c(=O)c3ccccc32)c1	none (no result: D2 PAM-1, D2 ag-1, D2 antagonist)
Nc1cc(=O)[nH]c(SCC(=O)Nc2cc(Cl)cc(Cl)c2)n1	D2 antagonist 30
O=C(O)C1CCCCC1C(=O)Nc1ccc(S(=O)(=O)N2CCCCCC2)cc1 (stereo unspecified)	none
CC1(C)Cc2c(c(N3CCOCC3)nc3sc(C#N)c(N)c23)CS1	D2 antagonist 38.1
Cc1cc(C)cc(NS(=O)(=O)c2ccc3c(c2)CCCN3C(=O)C2CCC2)c1	none (no result: D2 PAM-1, D2 ag-1, D2 antagonist)
OC(COc1ccccc1)CN1CCN(Cc2ccc3c(c2)OCO3)CC1 (stereo unspecified)	D2 antagonist 35.9
O=C(Nc1cccc(Cl)c1)NC1CCN(C2CCCCC2)C1 (stereo unspecified)	D2 antagonist 84.9
O=C(CCN1CCc2ccccc2C1)Nc1ccccc1	D2 antagonist 57
Cc1ccc(S(=O)(=O)c2nc(-c3ccccc3)oc2N2CCCCCC2)cc1	none (no result: D2 PAM-1, D2 ag-1, D2 antagonist)
Cc1ccc(N2CC3=C(C2=O)C(c2ccc(Br)cc2)NC(=O)N3C)cc1 (stereo unspecified)	none (no result: D2 PAM-1, D2 ag-1, D2 antagonist)
Cc1ccc(CSCC(=O)N2CCCC2)cc1	D2 antagonist 32.8
COc1cc(C(=O)Nc2ccc(C)cc2)c2ccccc2n1	none
CCOC(=O)CNC(=O)CSc1nnc(-c2ccc(OC)cc2)n1CC	D2 antagonist 35.3
Cc1cc(C)nc(/N=C(\N)Nc2ccc(-c3ccccc3)cc2)n1	none
Cc1onc(C(=O)Nc2sc3c(c2C#N)CCCC3)c1[N+](=O)[O-]	D2 ag-2 37
CNC(=O)CSc1nnc(COc2ccc([N+](=O)[O-])cc2)n1C	D2 antagonist 75.9 (no result: D2 PAM-2)
Cn1c(CN2CCCC2)c(C#N)c2ccccc21	D2 antagonist 83
O=C(CN1C(=O)NC2(CCCCCC2)C1=O)Nc1ccc(OC(F)(F)F)cc1	none (no result: D2 PAM-2, D2 antagonist, D2 ag-2)
Cc1ccc(OCCN2CCN(c3nc(NCc4ccco4)c4ccccc4n3)CC2)cc1	D2 antagonist 38
C=CCN(CC=C)CCOc1ccccc1F	none
COC(C[C@H]1O[C@@H]1[C@@H](O)[C@H](C)OCc1ccccc1)OC	D2 antagonist 36
COc1ccc(C(=O)NCCc2cnc[nH]2)cc1OC	D2 antagonist 34.9
CCOC(=O)C1CCCN(C(=O)c2cc(-c3ccc(F)cc3)nc3ccccc23)C1 (stereo unspecified)	D2 antagonist 47.3
CCCS(=O)(=O)N1CCC(C(=O)NCCCN2CCC(Cc3ccccc3)CC2)CC1	D2 antagonist 33
CCOc1ccc(N(CC(=O)NCc2ccc(OC)cc2)S(=O)(=O)c2c(C)[nH]c(=O)[nH]c2=O)cc1	none (no result: D2 antagonist)
C=CCn1c(CCNC(=O)c2cccs2)nnc1SCC(=O)Nc1cccc(C(C)=O)c1	D2 antagonist 34
COc1cc(/C=N/N(CCO)C2=NS(=O)(=O)c3ccccc32)cc(OC)c1OC	none
COc1ccc(CN2CCC(C(=O)Nc3ccc(Oc4ccccc4)nc3)CC2)cc1F	none
CCOC(=O)C1=C(C)NC(=S)N(C(C)=O)C1c1ccccc1 (stereo unspecified)	D2 antagonist 32
